# According to the OligoGym collection:
# Target: HIST1H4B
# Test: pooled miR-30 sensor sort-seq; sequence = guide strand
# Settings: shRNA
# Further: reference of the scale not given here.
row,Sequence,sensor-assay potency score (higher = more potent)
1,TCTCCTCATAAATCAAACCGGA,-1.02
2,AACACCTTGAGAACGCCACGAG,-0.445
3,TTGGATGTTATCCCGCAGCACT,-1.27
4,TACCCAAACCTTTACCGCCTTT,-0.866
5,TGACAGTCTTGCGCTTGGCGTG,-1.49
6,AATCAAACCGGAAATTCGCTTA,0.0174
7,ATCCATGGCAGTGACAGTCTTG,-0.826
8,TTATCCCGCAGCACTTTTCGGT,-0.874
9,TATCCCGCAGCACTTTTCGGTG,-1.57
10,TAAACCACATCCATGGCAGTGA,0.196
11,TTTGGTGATGCCTTGGATGTTA,0.361
12,TCCTTGACGCTTGAGCGCGTAA,-1.7

# Target: HIST1H4G
# Test: as above
# Settings: shRNA
row,Sequence,sensor-assay potency score (higher = more potent)
1,ATATTATCGCTCAGTACCTTGC,-0.774
2,TTATCGCTCAGTACCTTGCGAT,-0.526
3,AGGAACACCTTGAACACCCGGC,-0.945
4,TTTGAGCACGTAGACCACGGCC,-0.756
5,ATTATCGCTCAGTACCTTGCGA,-0.081
6,AATATTATCGCTCAGTACCTTG,-1.22
7,ACACCTTGAACACCCGGCGGGT,-1.05
8,TACCAGATCACATTTTCCAGGA,-0.129
9,ACATTTTCCAGGAACACCTTGA,-0.0469
10,TATCGCTCAGTACCTTGCGATG,-1.74
11,TTGAGCACGTAGACCACGGCCA,-0.24
12,AACACCTTGAACACCCGGCGGG,-0.571

# Target: HIST2H2AB
# Test: as above
# Settings: shRNA
row,Sequence,sensor-assay potency score (higher = more potent)
1,TCTTCGTCATTCCTCACGGCTA,-1.31
2,TTGTGACTCTCCGTTTTCTTGG,-0.765
3,TGGATATTGGGCAAGACGCCGC,-1.14
4,AACTTGTTGAGCTCTTCGTCAT,-0.274
5,TAACTTGTTGAGCTCTTCGTCA,-0.534
6,GTAACTTGTTGAGCTCTTCGTC,-0.977
7,TTGGGCAACAGGACAGCCTGGA,0.319
8,TGACTCTCCGTTTTCTTGGGCA,0.0701
9,TTTTCTTGGGCAACAGGACAGC,-1.07
10,TTGAGCTCTTCGTCATTCCTCA,0.203
11,TTCGTCATTCCTCACGGCTAGT,-0.686
12,ACTTGTTGAGCTCTTCGTCATT,-1.57
